# Results from article PMC12670160, “A drug-repurposing screen of FDA- and EMA-approved drugs identifies two NF-κB inhibitors active against eumycetoma” (Journal of Antimicrobial Chemotherapy, 2025).
# Where a name gives a salt, the structure may show the parent alone. Read-outs that look alike come from different tables or passages of the source. Screen size: about 5,300 compounds; about 130 (2.5%) showed an effect of 50% or more. This is one part of a sample in which strong results are shown more often than they occur. Numbered stars: 1 amine (or outer) side, 2 acyl side, 3 side chain; on linkers, the order of the positions; unused ones are H or OH. Bridge positions count the residues as written; N and C are the ends. Square brackets hold non-standard residues; d marks the D form. Peptide text beside a SMILES is read from it. I, II: the chains in the order shown. Actinocin(9to1) = Cc1c2oc3c(C)ccc(C(=O)[*:1])c3nc-2c(C(=O)[*:2])c(N)c1=O; dTrp(2-Me) = Cc1[nH]c2ccccc2c1C[C@@H](N)C(=O)O; NMeV = CN[C@H](C(=O)O)C(C)C; Sar = CNCC(=O)O
# System: M. mycetomatis strain mm55
# Conditions: primary screen, metabolic activity vs growth control, 96 h, 2 µM, inhibitor
Compound,% viability (Madurella mycetomatis metabolic activity at 2µM (%)) [%],% viability [%]
"c1ccc(-c2ccc(CNc3nc(-c4ccccn4)nnc3-c3ccccc3)cc2)cc1 [ONC0001674, ml228]",,2.835
"CC(=O)OCC(=O)[C@@]12OC(C)(C)O[C@@H]1CC1C3C[C@H](F)C4=CC(=O)C=C[C@]4(C)[C@@]3(F)[C@@H](O)C[C@@]12C (stereo partly shown) [ONC0000518, fluocinonide]",,69.32
"CCN(CC)C(=O)Nc1ccc(OCC(O)CNC(C)(C)C)c(C(C)=O)c1 (stereo not drawn) [ONC0002160, celiprolol]",,87.56
"CC(=O)[C@]1(O)Cc2c(O)c3c(c(O)c2[C@@H](O[C@H]2C[C@H](N)[C@H](O)[C@H](C)O2)C1)C(=O)c1ccccc1C3=O [ONC0004533, idarubicin hcl]",,43.23
"CNC(=O)ON(C(C)=O)C(=O)NC [ONC0003740, caracemide]",,136.5
"C[C@]12C=CC(=O)C=C1CCC1C2[C@@H](O)C[C@@]2(C)C1CC[C@]2(O)C(=O)COP(=O)(O)O (stereo partly shown) [ONC0004116, prednisolone sodium phosphate]",,116.3
C=C(c1ccccc1OCc1cccc(Cl)c1)n1ccnc1 [Cloconazole HCl],,3.259
"O=C1O[C@@H](CO)[C@H](O)[C@@H](O)[C@@H]1O [ONC0003123, gluconolactone]",,67.77
"CN1c2c(nc(N)[nH]c2=O)NC[C@@H]1CNc1ccc(C(=O)N[C@@H](CCC(=O)O)C(=O)O)cc1 [ONC0002220, levomefolate calcium]",,182.5
"CCCCCCCCCCCC1=C(O)C(=O)C=C(O)C1=O [ONC0001079, embelin]",,49.47
"NC(=O)c1nc(F)c[nH]c1=O [ONC0003386, favipiravir]",,85.13
"CCN(CC)c1ccc(C(=C2C=CC(=[N+](CC)CC)C=C2)c2ccccc2)cc1 [ONC0002765, brilliant green]",,123.8
"O=c1[nH]cnc2c([C@@H]3N[C@H](CO)[C@@H](O)[C@H]3O)c[nH]c12 [ONC0001813, forodesine hydrochloride]",,95.12
"OCC(O)COc1ccc(Cl)cc1 (stereo not drawn) [ONC0002159, chlorphenesin]",,67.41
"CC(C(=O)O)c1ccc2c(c1)Cc1ccccc1-2 (stereo not shown) [ONC0003773, cicloprofen]",,135.8
"NC1=N[C@H]2[C@H](CCCCC(=O)O)SC[C@H]2N1 [ONC0003635, 2iminobiotin]",,86.51
"CC(=O)Nc1ccc(OCC(O)CNC(C)C)cc1 (stereo not drawn) [ONC0002176, practolol]",,73.91

Compound,% viability (Madurella mycetomatis metabolic activity at 2µM (%)) [%],% viability [%]
"c1cnc2cc3c(cc2n1)C1CNCC3C1 [ONC0004813, varenicline tartrate]",,83.4
"CC(=O)[C@H]1CC[C@H]2[C@@H]3CC=C4C[C@@H](O)CC[C@]4(C)[C@H]3CC[C@]12C [ONC0003199, pregnenolone]",,77.25
"CO[C@H](C(=O)[C@@H](O)[C@@H](C)O)[C@@H]1Cc2cc3cc(O[C@H]4C[C@@H](O[C@H]5C[C@@H](O)[C@H](O)[C@@H](C)O5)[C@@H](O)[C@@H](C)O4)c(C)c(O)c3c(O)c2C(=O)[C@H]1O[C@H]1C[C@@H](O[C@H]2C[C@@H](O[C@H]3C[C@](C)(O)[C@H](O)[C@@H](C)O3)[C@H](O)[C@@H](C)O2)[C@H](O)[C@@H](C)O1 [ONC0003516, plicamycin mithramycin]",,50.92
"C[C@@H](O[C@H]1OCCN(Cc2nc(O)n(P(=O)(O)O)n2)[C@H]1c1ccc(F)cc1)c1cc(C(F)(F)F)cc(C(F)(F)F)c1 [ONC0004322, fosaprepitant dimeglumine salt]",,108.4
"NS(=O)(=O)OC[C@@H]1C[C@@H](n2ccc3c(N[C@H]4CCc5ccccc54)ncnc32)C[C@@H]1O [ONC0001277, pevonedistat hydrochloride]",,68.15
"N[C@@H]1CON=C1O [ONC0000314, cycloserine d]",,88.4
"COc1ccc(C[C@H](C)NC[C@@H](O)c2ccc(O)c(NC=O)c2)cc1 [ONC0001548, formoterol]",,81.88
"CC(=O)OCC1=C(C(=O)O)N2C(=O)[C@@H](N)[C@H]2SC1 [ONC0004514, 7aminocephalosporanic acid]",,52.68
"CCCCn1c(-c2ccccc2)nc(-c2ccccc2)c1CN(Cc1ccc2c(c1)OCO2)Cc1ccc2c(c1)OCO2 [ONC0002511, ndt9513727]",,38.93
"CC1(C)Oc2ccc(C#N)cc2[C@@H](N2CCCC2=O)[C@@H]1O.CC1(C)Oc2ccc(C#N)cc2[C@H](N2CCCC2=O)[C@H]1O [ONC0001708, levcromakalim]",,57.98
"CCCC[P+](CCCC)(CCCC)Cc1ccc(NC(=O)[C@H](Cc2ccc3ccccc3c2)N=C(NC2CCCCC2)NC2CCCCC2)cc1 [ONC0000223, win64338]",,62.1
"CC(=O)NC1[C@@H](O)OC(CO)[C@@H](O)[C@H]1O (stereo partly drawn) [ONC0002960, nacetylmannosamine]",,104.5
"CC(C)C(=O)SCCCCC[C@H](NC(=O)OC(C)(C)C)C(=O)NC12CC3CC(CC(C3)C1)C2 [ONC0002528, tcshdac620b]",,72.9
"Cc1[nH]c2ccccc2c1C[C@@H](NC(=O)[C@@H](N)Cc1cnc[nH]1)C(=O)N[C@@H](C)C(=O)N[C@@H](Cc1c[nH]c2ccccc12)C(=O)N[C@H](Cc1ccccc1)C(=O)N[C@@H](CCCCN)C(N)=O [ONC0005614, examorelin] (H-H[dTrp(2-Me)]AW[dF]K-NH2)",,66.44
"Cc1c2oc3c(C)ccc(C(=O)N[C@@H]4C(=O)N[C@H](C(C)C)C(=O)N5CCC[C@H]5C(=O)N(C)CC(=O)N(C)[C@@H](C(C)C)C(=O)O[C@@H]4C)c3nc-2c(C(=O)N[C@@H]2C(=O)N[C@H](C(C)C)C(=O)N3CCC[C@H]3C(=O)N(C)CC(=O)N(C)[C@@H](C(C)C)C(=O)O[C@@H]2C)c(N)c1=O [ONC0002258, actinomycin d] (I: T[dV]P[Sar][NMeV] / II: T[dV]P[Sar][NMeV]; ester I:1-I:C, II:1-II:C; linker I:N-II:N via Actinocin(9to1))",100.3,
"CO[C@@H](C(=O)N1Cc2n[nH]c(NC(=O)c3ccc(N4CCN(C)CC4)cc3)c2C1)c1ccccc1 [ONC0004749, danusertib pha739358]",,112.5
"O=C(Nc1ccc(C(O)(C(F)(F)F)C(F)(F)F)cc1)c1ccc(C(F)(F)F)cc1 [ONC0000412, sr1078]",,46.34
